Results on 16 compounds are retold here after PubChem BioAssay (NCATS).

SMILES strings stand for the structures. Inconclusive results are not listed. Unmarked numbers belong to inactive results. Calls of active or inactive are those of the source. Calls come from the whole dose curve; as a rule, active = well fitted inhibition curve with a large enough effect; inconclusive = small, poorly fitted or top-dose-only effect; inactive = flat fitted curve, though single readings scatter.

Assay [1] can be described thus: qHTS profiling for inhibitors of Plasmodium falciparum proliferation (AID 504749).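 For activity, negative = inhibition: 0% = DMSO vehicle and full inhibition = artemisinin control.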 Note: nearly all actives have a fitted effect of over 60% in size. Conditions: P. falciparum in erythrocytes, SYBR Green DNA, 72 h. The procedure, abridged:
(§1)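 In a 72 h erythrocytic culture (37 C, humidified, 5% CO2) at 2.5% hematocrit and 0.3% starting parasitemia, compounds were tested; SYBR Green I in detergent lysis buffer stained parasite DNA overnight.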

A further assay relates to 3D7. Described as above. To be noted: P. falciparum in erythrocytes, SYBR Green DNA, 72 h; series mostly up to 28.7 µM. The procedure, abridged: as §1
The subject of a further assay is 7G8. The assay is described as above. To be noted: P. falciparum in erythrocytes, SYBR Green DNA, 72 h; series mostly up to 28.7 µM. The procedure, abridged: as §1
The test system of the next assay is AA1029. Described as above. Conditions: P. falciparum in erythrocytes, SYBR Green DNA, 72 h; series mostly up to 28.7 µM. The procedure, abridged:
as §1

In another assay the test system is AS120. The assay is described as above. To be noted: P. falciparum in erythrocytes, SYBR Green DNA, 72 h; series mostly up to 28.7 µM. The procedure, abridged:
as §1

The subject of a further assay is ATS189. The description is as above. Conditions: P. falciparum in erythrocytes, SYBR Green DNA, 72 h; series mostly up to 28.7 µM. The procedure, abridged: as §1
A further assay relates to ATS95. Described as above. To be noted: P. falciparum in erythrocytes, SYBR Green DNA, 72 h; series mostly up to 28.7 µM. The procedure, abridged: as §1
The next assay concerns C2A. The assay is described as above. Conditions: P. falciparum in erythrocytes, SYBR Green DNA, 72 h; series mostly up to 28.7 µM. The procedure, abridged: as §1
The test system of the next assay is CP185. The description is as above. To be noted: P. falciparum in erythrocytes, SYBR Green DNA, 72 h; series mostly up to 28.7 µM. The procedure, abridged:
as §1

The next assay deals with CP191. The description is as above. To be noted: P. falciparum in erythrocytes, SYBR Green DNA, 72 h; series mostly up to 28.7 µM. The procedure, abridged:
as §1

In the next assay the test system is CP192. Described as above. Conditions: P. falciparum in erythrocytes, SYBR Green DNA, 72 h; series mostly up to 28.7 µM. The procedure, abridged:
as §1

Setting [2] is: at 28.7 µM (top of the series), parasite line A.
Where [3] appears, read: at 28.7 µM (top of the series), parasite line B.
Where [4] appears, read: at 12.8 µM (top of the series), parasite line A.
Where [5] appears, read: at 12.8 µM (top of the series), parasite line B.
Potency is the fitted concentration of half-maximal effect.

As to `COC(=O)C(CN)c1c[nH]c2ccc(OC)cc12` (configuration not stated), the activity, negative = inhibition in assay [1] (setting [2]) is -3.75%; in assay [1] (setting [3]), -2.84%. For the same compound, the Potency result in the assay with 3D7, in the assay on 7G8, in the assay with AA1029, with AS120, in the assay with ATS189 and with ATS95 was “inactive” each time. Further, the Potency result in the assay on C2A, with CP185, in the assay with CP191 and in the assay on CP192 was “inactive” throughout.

Take `Nc1ncnc2c1ncn2[C@H]1CC[C@@H](CO)O1`: the activity, negative = inhibition in assay [1] (setting [2]) is 5.25%; in [1] (setting [3]), 9.47%. The Potency result in the assay on 3D7, in the assay on 7G8, in the assay with AA1029, with AS120, in the assay on ATS189 and in the assay on ATS95 was “inactive” each time. In addition, the Potency entry in the assay on C2A, with CP185, in the assay on CP191 and in the assay with CP192 was “inactive” each time.

As for `F[Si-2](F)(F)(F)(F)F`, the activity, negative = inhibition in assay [1] (setting [2]) was 3.4%; in [1] (setting [3]) it was 19.2%. In addition, the Potency result in the assay on 3D7, in the assay with 7G8, in the assay on AA1029, in the assay with AS120, with ATS189 and in the assay on ATS95 was “inactive” throughout. Besides, the Potency entry in the assay with C2A, in the assay on CP185, in the assay on CP191 and in the assay on CP192 was “inactive” throughout.

In the case of `CCOC(=S)SSC(=S)OCC`, the activity, negative = inhibition in [1] (setting [2]) was 12.6%; in [1] (setting [3]), -0.533%. The Potency entry with 3D7, in the assay on 7G8, in the assay with AA1029, in the assay with AS120, in the assay on ATS189 and with ATS95 was “inactive” in each case. The Potency entry in the assay with C2A, in the assay with CP185, in the assay with CP191 and in the assay with CP192 was “inactive” throughout.

With `C=C(C)C1CC=C(C)CC1` (configuration not stated), the figures for the activity, negative = inhibition in assay [1] (setting [2]) and in assay [1] (setting [3]) were 7.1% and 5.88%, respectively. In addition, the Potency result in the assay with 3D7, with 7G8, in the assay on AA1029, in the assay with AS120, in the assay on ATS189 and in the assay with ATS95 was “inactive” in each case. Moreover, the Potency entry in the assay on C2A, with CP185, in the assay on CP191 and in the assay on CP192 was “inactive” throughout.

`CC(=O)Nc1ccc(OC(=O)c2ccccc2O)cc1`: the activity, negative = inhibition in assay [1] (setting [2]) is -9.69%; in assay [1] (setting [3]), 13.7%. Also, the Potency result with 3D7, with 7G8, in the assay with AA1029, in the assay on AS120, with ATS189 and with ATS95 was “inactive” in each case. In addition, the Potency entry in the assay on C2A, in the assay on CP185, in the assay on CP191 and with CP192 was “inactive” throughout.

For the compound `CCCc1ccc(C(=O)O)cc1`, the activity, negative = inhibition in [1] (setting [2]) was -2.85%; in assay [1] (setting [3]), -4.82%. Besides, the Potency result in the assay with 3D7, in the assay with 7G8, with AA1029, with AS120, with ATS189 and in the assay with ATS95 was “inactive” each time. Moreover, the Potency entry in the assay on C2A, in the assay with CP185, in the assay on CP191 and with CP192 was “inactive” in each case.

For the compound `CC(=O)N=c1sc(S(N)(=O)=O)nn1C`, the activity, negative = inhibition is -0.509% in assay [1] (setting [4]) and -5.64% in assay [1] (setting [5]). In addition, the Potency result in the assay on 3D7, with 7G8, in the assay with AA1029, with AS120, in the assay with ATS189 and in the assay on ATS95 was “inactive” each time. Also, the Potency entry in the assay on C2A, in the assay with CP185, in the assay with CP191 and in the assay with CP192 was “inactive” each time.

Take `CC(C)NCC(O)COc1ccccc1-n1cccc1` (configuration not stated): the activity, negative = inhibition is 18.2% in assay [1] (setting [2]) and -1.41% in assay [1] (setting [3]). For the same compound, the Potency entry in the assay on 3D7, in the assay with AA1029, in the assay with AS120, with ATS189, with ATS95 and in the assay on C2A was “inactive” throughout. The Potency result with CP185, in the assay on CP191 and in the assay with CP192 was “inactive” in each case. Further, the Potency in the assay on 7G8 is 7.08 µM (active).

Turning to `OC[C@H]1O[C@@H]2O[C@H]3[C@H](O)[C@@H](O)[C@@H](O[C@H]4[C@H](O)[C@@H](O)[C@@H](O[C@H]5[C@H](O)[C@@H](O)[C@@H](O[C@H]6[C@H](O)[C@@H](O)[C@@H](O[C@H]7[C@H](O)[C@@H](O)[C@@H](O[C@H]1[C@H](O)[C@H]2O)O[C@@H]7CO)O[C@@H]6CO)O[C@@H]5CO)O[C@@H]4CO)O[C@@H]3CO`, the activity, negative = inhibition was 6.28% in [1] (setting [2]) and 7.95% in [1] (setting [3]). In addition, the Potency result with 3D7, in the assay on 7G8, with AA1029, in the assay with AS120, with ATS189 and with ATS95 was “inactive” throughout. In addition, the Potency result with C2A, in the assay on CP185, with CP191 and in the assay with CP192 was “inactive” throughout.

Take `N[C@H](CC(=O)O)C(=O)O`: the results for the activity, negative = inhibition in assay [1] (setting [2]) and in assay [1] (setting [3]) were 6.17% and 8.93%, respectively. The Potency result in the assay with 3D7, in the assay with 7G8, with AA1029, with AS120, in the assay on ATS189 and with ATS95 was “inactive” throughout. Moreover, the Potency entry with C2A, in the assay with CP185, in the assay on CP191 and with CP192 was “inactive” throughout.

`CCN(CC)CCC(=O)N1c2ccccc2Sc2ccc(C(F)(F)F)cc21`: the figures for the activity, negative = inhibition in [1] (setting [2]) and in assay [1] (setting [3]) were -4.68% and -16.3%, respectively. Moreover, the Potency result in the assay on 3D7, in the assay on AA1029, with AS120, in the assay with ATS189, in the assay with ATS95 and with C2A was “inactive” throughout. For the same compound, the Potency entry with CP185, in the assay with CP191 and in the assay with CP192 was “inactive” in each case. The Potency in the assay with 7G8 is 11.2 µM (active).

Take `CN1C(=O)OC(C)(C)C1=O`: the activity, negative = inhibition in assay [1] (setting [4]) is -13.9%; in assay [1] (setting [5]), 4.58%. Besides, the Potency result in the assay on 3D7, in the assay on 7G8, with AA1029, in the assay with AS120, in the assay with ATS189 and with ATS95 was “inactive” each time. The Potency result in the assay on C2A, in the assay with CP185, in the assay on CP191 and in the assay on CP192 was “inactive” each time.

On to `O=C(O)C1=C(CSc2nnnn2CS(=O)(=O)O)CS[C@@H]2[C@H](NC(=O)[C@H](O)c3ccccc3)C(=O)N12`, for which the results for the activity, negative = inhibition in assay [1] (setting [2]) and in [1] (setting [3]) were -7.54% and 1.69%, respectively. For the same compound, the Potency entry with 3D7, with 7G8, with AA1029, in the assay with AS120, with ATS189 and with ATS95 was “inactive” each time. Besides, the Potency entry in the assay on C2A, with CP185, with CP191 and with CP192 was “inactive” throughout.

For `CC(CNC(=O)c1cccnc1)NC(=O)c1cccnc1` (configuration not stated), the activity, negative = inhibition was 8.56% in [1] (setting [2]) and 11.1% in assay [1] (setting [3]). In addition, the Potency result in the assay on 3D7, in the assay on 7G8, in the assay with AA1029, in the assay on AS120, in the assay with ATS189 and with ATS95 was “inactive” in each case. Moreover, the Potency entry with C2A, with CP185, in the assay with CP191 and with CP192 was “inactive” throughout.

With `CO/N=C(\C(=O)N[C@@H]1C(=O)N2C(C(=O)[O-])=C(C[n+]3cccc4c3CCC4)CS[C@H]12)c1csc(N)n1`, the results for the activity, negative = inhibition in assay [1] (setting [2]) and in assay [1] (setting [3]) were 12.2% and 2.56%, respectively. The Potency entry with 3D7, in the assay with 7G8, in the assay with AA1029, in the assay with AS120, in the assay with ATS189 and in the assay with ATS95 was “inactive” in each case. Moreover, the Potency entry with C2A, with CP185, in the assay on CP191 and with CP192 was “inactive” each time.
